Laboratory results reported in PubChem BioAssay AID1010 (Sanford-Burnham Center for Chemical Genomics, 2008).
Out of some 48,000 compounds screened, about 160 (0.33%) were called active.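 The calls were made as follows: active = survival measured by cellular ATP above 50% at 15 µg/ml in the first screen; inactive = the rest.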 What follows is part of a selection rich in actives, with near analogues and random picks from the rest.

Assay: protection against thapsigargin ER stress killing – CSM14.1 cells, ATP luminescence, primary screen (AID 1010);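 also: cell death triggered by about 15 µM thapsigargin; ATP read 24 h after thapsigargin was added; plate controls were thapsigargin with DMSO for no effect and DMSO without thapsigargin for full effect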
Details: CSM14.1 thapsigargin ER stress survival, active compounds read high, screened at 15 µg/mL (by protocol)
With COc1ccc(C2CC(=O)C3=C(C2)Nc2ccccc2NC3c2cccc(Cl)c2)cc1 (stereo unspecified) the relative survival (cellular ATP) was 6.7% (inactive).
For COc1ccc(C2Sc3ccccc3NC3=C2C(=O)c2ccccc23)cc1 (stereo unspecified), the relative survival (cellular ATP) was 5.1% (inactive).
For NC(=O)c1ccccc1N=Cc1ccccc1[N+](=O)[O-], the relative survival (cellular ATP) was 1.7% (inactive).
In the case of O=C1S/C(=C/c2ccccc2F)C(=O)N1CNc1ccccc1Br, the relative survival (cellular ATP) was 2.5% (inactive).
For CC1=C(C#N)c2nc(N)c(C#N)c(C)c2/C1=C/c1ccc(-c2cccc(Cl)c2Cl)o1, the relative survival (cellular ATP) was -6.8% (inactive).
In the case of COc1cccc(/C=N/N2CCN(Cc3ccc(Cl)cc3)CC2)c1, the relative survival (cellular ATP) was -4.1% (inactive).
For CCOC(=O)c1ccc(NS(=O)(=O)c2cc(C(=O)Nc3ccccc3)ccc2C)cc1, the relative survival (cellular ATP) was 4.6% (inactive).
For O=S(=O)(/N=C/c1ccccc1)c1cccs1, the relative survival (cellular ATP) was 1.2% (inactive).
With CCOc1cc(C=O)cc(I)c1OC(C)C the relative survival (cellular ATP) was 0.3% (inactive).
For COc1cc(OC)cc(C(=O)N2CCN(C)CC2)c1, the relative survival (cellular ATP) was 4.1% (inactive).
For COc1cccc(OCCOc2ccc(/C=C3/SC(=S)NC3=O)cc2OC)c1, the relative survival (cellular ATP) was 10.2% (inactive).
In the case of COc1ccc(C2/C(=C(\O)c3ccccc3)C(=O)C(=O)N2CCCCCC(=O)O)c(OC)c1 (stereo unspecified), the relative survival (cellular ATP) was -3.4% (inactive).
With CC(=O)c1c(-c2ccccc2)c2cc(C)ccc2[nH]c1=O the relative survival (cellular ATP) was -1.1% (inactive).
For CCOC(=O)C1=NN(C(=O)c2ccc(Cl)cc2)C(O)(C(C)(C)C)C1 (stereo unspecified), the relative survival (cellular ATP) was 11.8% (inactive).
For O=C(N/C(=C/c1ccc(-c2cccc(C(F)(F)F)c2)o1)C(=O)N1CCOCC1)c1ccc(Cl)cc1, the relative survival (cellular ATP) was 1% (inactive).
For COc1ccc(C2C3=C(CC(C)(C)CC3=O)Nc3ccccc3N2C(=O)c2ccc(Cl)cc2)cc1OC (stereo unspecified), the relative survival (cellular ATP) was 59.4% (active).
For CN1C(=O)C(=Cc2cc(Br)c(O)c(I)c2)C(=O)N(C)C1=O, the relative survival (cellular ATP) was -1% (inactive).
In the case of COc1ccc(C2CC(=O)C3=C(C2)Nc2ccccc2NC3c2cc(F)ccc2F)cc1 (stereo unspecified), the relative survival (cellular ATP) was -0.8% (inactive).
With COc1cc2ccccc2cc1C(=O)Nc1ccccc1C the relative survival (cellular ATP) was -5.9% (inactive).
In the case of CCSc1nnc2c(n1)OC(c1ccc(-c3ccc(Cl)cc3)o1)Nc1ccccc1-2 (stereo unspecified), the relative survival (cellular ATP) was 4.5% (inactive).
With O=C(O)c1ccccc1C(=O)N1CCN(C(=O)c2ccccc2C(=O)O)CC1 the relative survival (cellular ATP) was -0.9% (inactive).
For COc1ccccc1C(=O)NN1C(=O)/C(=C2/C(=O)N(CC(=O)O)c3ccccc32)SC1=S, the relative survival (cellular ATP) was 25.3% (inactive).
With CC1(C)CC(=O)C2=C(C1)NC1=C(C(=O)CC(C)(C)C1)C2c1ccccc1Cl the relative survival (cellular ATP) was 9.2% (inactive).
With COC(=O)c1ccc(/C=C2\SC(=S)N(CCCC(=O)Nc3nccs3)C2=O)cc1 the relative survival (cellular ATP) was -4% (inactive).
For COc1ccc(C(=O)NC(N2CCCCC2)C(Cl)(Cl)Cl)cc1OC (stereo unspecified), the relative survival (cellular ATP) was 3.6% (inactive).
In the case of COc1cc(NC(=O)COc2ccc(Br)cc2C(C)(C)C)c(OC)cc1Cl, the relative survival (cellular ATP) was 11.7% (inactive).
With COc1cc(NC(=O)c2cc(Cl)c(OC)c(Cl)c2)ccc1NC(=O)c1ccco1 the relative survival (cellular ATP) was -1.3% (inactive).
In the case of O=C1C=CC(=O)N1Nc1c(Cl)cc(Cl)cc1Cl, the relative survival (cellular ATP) was -7.8% (inactive).
With COc1ccc2ccccc2c1-c1cc(C(=O)NN)[nH]n1 the relative survival (cellular ATP) was -1% (inactive).
In the case of O=S(=O)(O)c1cc(-n2nc3ccc4c(S(=O)(=O)O)cccc4c3n2)ccc1/C=C/c1ccccc1, the relative survival (cellular ATP) was 6.1% (inactive).
For O=C(NCCc1ccccc1)/C(=C/c1ccc(-c2cccc([N+](=O)[O-])c2)o1)NC(=O)c1ccccc1, the relative survival (cellular ATP) was 8.1% (inactive).
For CCOC1CC(c2ccccc2)=NN1c1ccccc1 (stereo unspecified), the relative survival (cellular ATP) was 2.7% (inactive).
For COC(=O)C1=C(C)NC2=C(C(=O)CC(c3ccc(OC)c(OC)c3)C2)C1c1ccccc1OCc1ccccc1 (stereo unspecified), the relative survival (cellular ATP) was 60.6% (active).
In the case of CC(=O)Nc1ccc(S(=O)(=O)Nc2ccc(Br)c(Cl)c2)cc1, the relative survival (cellular ATP) was 5.8% (inactive).
With O=C1NC(=S)S/C1=C\c1ccccc1OS(=O)(=O)c1ccc([N+](=O)[O-])cc1 the relative survival (cellular ATP) was 3.7% (inactive).
With O=C(CCN1C(=O)c2cccc3cccc(c23)C1=O)OCCCc1ccncc1 the relative survival (cellular ATP) was 5.7% (inactive).
With CC1(C)Nc2ccc(OC(=O)c3ccccc3Br)cc2-c2c1ssc2=S the relative survival (cellular ATP) was -1% (inactive).
For COc1ccc(C2CC(C(F)(F)F)n3nc(C(=O)NCCc4ccccc4)c(Cl)c3N2)cc1OC (stereo unspecified), the relative survival (cellular ATP) was 2.7% (inactive).
For O=C(Nc1cccc(Br)c1)c1ccc(N2C(=O)c3cccnc3C2=O)cc1, the relative survival (cellular ATP) was 4.6% (inactive).
In the case of COc1ccccc1/C=C1/SC(=S)N(CCC(=O)N2c3ccccc3Sc3ccc(Cl)cc32)C1=O, the relative survival (cellular ATP) was 10% (inactive).
In the case of CCOc1cc(OCC)cc(C(=O)Nc2cc3nn(-c4ccc(OC)cc4)nc3cc2C)c1, the relative survival (cellular ATP) was 4.3% (inactive).
For COc1ccc(/C(O)=C2/C(=O)C(=O)N(CCCCCC(=O)O)C2c2ccccc2)cc1 (stereo unspecified), the relative survival (cellular ATP) was 2.4% (inactive).
With CC(N=Cc1ccccc1O)C12CC3CC(CC(O)(C3)C1)C2 (stereo unspecified) the relative survival (cellular ATP) was -0.1% (inactive).
For CCCOc1ccc(/C=C2\C(=O)NN(c3ccccc3)C2=O)cc1OC, the relative survival (cellular ATP) was 4.3% (inactive).
With Clc1ccc(/C=N\N2CCN(C(c3ccccc3)c3ccccc3)CC2)cc1 the relative survival (cellular ATP) was 9.1% (inactive).
With Cc1ccc(N(Cc2c(O)ccc3ccccc23)C(=O)c2cccc([N+](=O)[O-])c2)cc1 the relative survival (cellular ATP) was -2.5% (inactive).
With COc1ccc(-c2cc(C(=O)Nc3c(C)cccc3C)c3ccccc3n2)cc1 the relative survival (cellular ATP) was 0.1% (inactive).
In the case of COC(=O)C(NC(=O)CCC1CCCCC1)C12CC3CC(CC(C3)C1)C2 (stereo unspecified), the relative survival (cellular ATP) was 13.9% (inactive).
For COc1cc(C2Nc3ccc(C(=O)c4ccccc4)cc3NC3=C2C(=O)CCC3)cc(OC)c1OC (stereo unspecified), the relative survival (cellular ATP) was -2.2% (inactive).
In the case of COC(=O)C1=CNC=C(C(=O)OC)C1c1cc(C)ccc1C, the relative survival (cellular ATP) was 10% (inactive).
In the case of O=[N+]([O-])c1ccc(C2Nc3ccc(Br)cc3C3C=CCC32)cc1 (stereo unspecified), the relative survival (cellular ATP) was 6.4% (inactive).
For COc1ccc(/C=C(/NC(=O)c2ccco2)C(=O)Nc2ccc(C(C)=O)cc2)cc1, the relative survival (cellular ATP) was 2.4% (inactive).
In the case of NS(=O)(=O)c1cccc(C(=O)Nc2ccc([N+](=O)[O-])cc2)c1, the relative survival (cellular ATP) was 4.7% (inactive).
With COc1ccc(N2C(=O)/C(=C/c3cc(C)n(-c4ccc([N+](=O)[O-])cc4)c3C)C(=O)NC2=S)cc1 the relative survival (cellular ATP) was -5.8% (inactive).
For C=CCc1c(C)nc(-c2ccccc2)nc1Nc1ccc(C(=O)O)cc1, the relative survival (cellular ATP) was 0.2% (inactive).
In the case of Cc1c(C#N)c2nc3ccccc3n2c(=O)/c1=C\c1c(O)n(-c2ccc(Br)cc2)[nH]c1=O, the relative survival (cellular ATP) was -1.2% (inactive).
